Laboratory results as given in the supplement of paper PMC10981050.
Values joined by “and” are separate entries in the source; they are usually repeats but may differ in a detail not shown here. Equal values may be shown once. Where a name gives a salt, the structure may show the parent alone.

Columns and labels:
Assay in all cases: cell viability relative to vehicle control; higher = less cytotoxic
Conditions in all cases: 10 µM
[1] = test system: K562
In short: (§1)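 Mutant clones made by CRISPR editing and their isogenic wild-type counterparts, from four leukaemia lines, were exposed to a single 10 µM dose of each library compound for 48 h. The supernatant was then removed and CellTiter-Glo luminescence was read. Viability was reported as percent of the on-plate vehicle control.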

[2] = test system: MARIMO
In short: as §1

[3] = test system: MOLM14
In short: as §1

[4] = test system: OCI-AML2
In short: as §1

| Structure (SMILES) | cell viability ([1]; SRSF2 genotype: SRSF2 P95H/wt) | cell viability ([1]; SRSF2 genotype: SRSF2 wt/wt) [%] | cell viability ([2]; SRSF2 genotype: SRSF2 P95H/wt) [%] | cell viability ([2]; SRSF2 genotype: SRSF2 wt/wt) [%] | cell viability ([3]; SRSF2 genotype: SRSF2 P95H/wt) [%] | cell viability ([3]; SRSF2 genotype: SRSF2 wt/wt) [%] | cell viability ([4]; SRSF2 genotype: P95H/wt) [%] | cell viability ([4]; SRSF2 genotype: wt/wt) [%] |
| --- | --- | --- | --- | --- | --- | --- | --- | --- |
| CC[C@H]1OC(=O)[C@H](C)[C@@H](O[C@H]2C[C@@](C)(OC)[C@@H](O)[C@H](C)O2)[C@H](C)[C@@H](O[C@@H]2O[C@H](C)C[C@H](N(C)C)[C@H]2O)[C@](C)(O)C[C@@H](C)C(=O)[C@H](C)[C@@H](O)[C@]1(C)O [Erythromycin] | 99.5% and 99.1% | 97.1 | 101 | 98.2 | 104 | 99.6 | 106 | 103 |
| CC(=O)O[C@@H]1CC[C@@]2(C)[C@@H](CC[C@]3(C)[C@@H]2C(=O)C=C2[C@@H]4[C@@H](C)[C@H](C)CC[C@]4(C)CC[C@]23C)[C@@]1(C)C(=O)O | 99.7% and 94.1% | 83.4 | 106 | 101 | 74.3 | 82.3 | 87.1 | 90.6 |
| Cc1c(CN2CCC(Nc3ncnc4sc(CC(F)(F)F)cc34)CC2)ccc2[nH]c(C#N)cc12 | 3.04% and 4.05% | 17.5 | 42.9 | 41.7 | 4.02 | 3.33 | 0.4 | 9.25 |
| CCOC(=O)C1OC1C(=O)NC(CC(C)C)C(=O)NCCC(C)C (configuration not stated) | 103% | 97.2 | 96.3 | 101 | 88.7 | 101 | 98.5 | 104 |
| O=C(c1ccc(OCCCc2c[nH]cn2)cc1)C1CC1 [Ciproxifan Maleate] | 89.3% and 91.3% | 87.7 | 85.2 | 90.4 | 95.9 | 93.9 | 71.8 | 83.4 |
| COc1ccc(C(C)=O)c(O)c1 [Paeonol (Peonol)] | 103% and 101% | 99.5 | 104 | 97.9 | 102 | 102 | 98.3 | 91.5 |
| C=C1CCC2C(C)(CO)C(O)CCC2(C)C1CC=C1C=COC1=O (configuration not stated) [Dehydroandrographolide] | 75.2% and 78.9% | 75.8 | 77.8 | 96.3 | 83.8 | 93.9 | 74.6 | 86.5 |
| COc1cc(Br)c(Nc2nc(-c3c(C)nc4ncccn34)cs2)c(Br)c1 | 20.6% and 23.8% | 24 | 14.7 | 19.2 | 16 | 10.7 | 2.76 | 8.07 |
| C/C=C(/C)C(=O)OC(C)(C)[C@@H]1Cc2c(ccc3ccc(=O)oc23)O1 [Columbianadin] | 99.8% and 97.1% | 99.2 | 87.8 | 86.5 | 102 | 98.4 | 72.8 | 77.5 |
| N=C(NOCC(O)CN1CCCCC1)c1cccnc1 (configuration not stated) | 106% and 96.6% | 106 | 104 | 99.2 | 108 | 101 | 97.6 | 104 |
| CC(=O)Oc1ccccc1C(=O)O [Aspirin (Acetylsalicylic acid)] | 102% and 101% | 94 | 96.4 | 95.9 | 95.7 | 102 | 100 | 96.7 |
| CC(NC(=O)C(O)c1cc(F)cc(F)c1)C(=O)NC1C(=O)N(C)c2ccccc2-c2ccccc21 (configuration not stated) | 99.5% and 96.4% | 99.2 | 96.1 | 97.8 | 102 | 105 | 98.7 | 96.8 |
| C[n+]1c2n(c(=O)c3ccccc31)CCc1c-2[nH]c2ccccc12 [Dehydroevodiamine hydrochloride] | 94.4% and 99.8% | 89.2 | 91.7 | 100 | 92.8 | 92.9 | 86.8 | 96.2 |
| CCc1c(C(=O)NCCc2ccc(N3CCCCC3)cc2)[nH]c2ccc(Cl)cc12 | 107% and 104% | 111 | 106 | 108 | 85.4 | 102 | 112 | 107 |
| O=C(c1cc(Cc2n[nH]c(=O)c3ccccc23)ccc1F)N1CCN(C(=O)C2CC2)CC1 | 92.6% and 101% | 97.2 | 84 | 96.1 | 59.4 | 31 | 44.6 | 58 |
| COc1ccc(-c2oc3c(CC=C(C)C)c(O[C@@H]4O[C@H](CO)[C@@H](O)[C@H](O)[C@H]4O)cc(O)c3c(=O)c2O[C@@H]2O[C@@H](C)[C@H](O)[C@@H](O)[C@H]2O[C@@H]2OC[C@@H](O)[C@H](O)[C@H]2O)cc1 [Epmedin B] | 103% and 99.7% | 102 | 105 | 93 | 110 | 102 | 103 | 99.5 |
| C[C@H]1[C@H](OC(=O)CCC(=O)O)O[C@@H]2O[C@@]3(C)CC[C@H]4[C@H](C)CC[C@@H]1[C@@]24OO3 [Artesunate] | 43.3% and 38.6% | 41.2 | 42.7 | 37.8 | 34.5 | 28.3 | 2.96 | 17.9 |
| COc1c(O)cc2c(c1O)[C@@H]1O[C@H](CO)[C@@H](O)[C@H](O)[C@H]1OC2=O [Bergenin (Cuscutin)] | 100% and 84% | 86.1 | 89.2 | 99 | 85.6 | 91.9 | 91 | 94.1 |
| CC=C1C(=O)C[C@H]2[C@@H]3CCC4=CC(=O)CC[C@]4(C)[C@H]3CC[C@]12C [Guggulsterone E&Z] | 76% and 84.7% | 79.3 | 61.7 | 72.3 | 80.4 | 89.3 | 71.8 | 76.7 |
| Fc1ccc(CNc2ncnc3ccc(F)cc23)cc1 [Spautin-1] | 66.5% and 63.9% | 66.7 | 54.7 | 41.1 | 51.3 | 59.4 | 35.6 | 31.5 |

| Structure (SMILES) | cell viability ([1]; SRSF2 genotype: SRSF2 P95H/wt) | cell viability ([1]; SRSF2 genotype: SRSF2 wt/wt) [%] | cell viability ([2]; SRSF2 genotype: SRSF2 P95H/wt) [%] | cell viability ([2]; SRSF2 genotype: SRSF2 wt/wt) [%] | cell viability ([3]; SRSF2 genotype: SRSF2 P95H/wt) [%] | cell viability ([3]; SRSF2 genotype: SRSF2 wt/wt) [%] | cell viability ([4]; SRSF2 genotype: P95H/wt) [%] | cell viability ([4]; SRSF2 genotype: wt/wt) [%] |
| --- | --- | --- | --- | --- | --- | --- | --- | --- |
| Cc1nccn1CCC(C(N)=O)(c1ccccc1)c1ccccc1 [Imidafenacin] | 94.5% and 91.6% | 105 | 87.6 | 91.8 | 99.2 | 101 | 90.8 | 102 |
| CC(C)N1CCN(Cc2cnc(-c3cc(-c4cccc5[nH]ccc45)cc4[nH]ncc34)o2)CC1 | 39.8% and 29.8% | 36.8 | 53.7 | 52.9 | 68.2 | 61.6 | 30.8 | 39.8 |
| Cc1c(C)c2c(c(C)c1O)CCC(C)(CCCC(C)CCCC(C)CCCC(C)C)O2 (configuration not stated) [Vitamin E] | 96.5% and 100% | 108 | 106 | 104 | 105 | 104 | 106 | 100 |
| Cc1ccccc1N1C(=O)c2cc(S(N)(=O)=O)c(Cl)cc2NC1C (configuration not stated) [Metolazone (Zaroxolyn)] | 104% and 99.9% | 96.7 | 96 | 99.7 | 99.5 | 97 | 101 | 98.3 |
| Cc1cc(NS(=O)(=O)c2ccc(N)cc2)no1 [Sulfamethoxazole sodium] | 107% and 94.7% | 100 | 101 | 110 | 102 | 104 | 93.1 | 109 |
| CO[C@H]1C[C@H](O[C@H]2[C@H](C)O[C@@H](O[C@@H]3/C(C)=C/C[C@@H]4C[C@@H](C[C@]5(C=C[C@H](C)[C@@H](C6CCCCC6)O5)O4)OC(=O)[C@@H]4C=C(C)[C@@H](O)[C@H]5OC/C(=C\C=C\[C@@H]3C)[C@]54O)C[C@@H]2OC)O[C@@H](C)[C@@H]1O [Doramectin] | 33% and 39.8% | 37.1 | 36.8 | 29.4 | 24.6 | 29.9 | 15.3 | 17.3 |
| COc1ccc([C@@H]2OC[C@H]3[C@@H]2CO[C@@H]3c2ccc3c(c2)OCO3)cc1OC [Fargesin] | 87.8% and 91.3% | 92.7 | 84.8 | 86 | 97.2 | 94.5 | 88.6 | 80.4 |
| O=C(O)c1cc(O)ccc1O [Gentisic acid] | 100% and 104% | 99.6 | 101 | 105 | 101 | 102 | 102 | 111 |
| O=c1c2ccccc2oc2ccccc12 [Xanthone (Genicide)] | 102% and 103% | 94.9 | 96.5 | 102 | 105 | 108 | 93.1 | 96.4 |
| CCC(C)C1OC2(CCC1C)CC1CC(CC=C(C)C(OC3CC(OC)C(OC4CC(OC)C(O)C(C)O4)C(C)O3)C(C)C=CC=C3COC4C(O)C(C)=CC(C(=O)O1)C34O)O2 (configuration not stated) [Ivermectin] | 24.6% and 35% | 26.9 | 25.9 | 22.9 | 21.3 | 18.4 | 4.65 | 7.41 |
| COc1ccc(NC(=O)c2ccc(C(=N)N(C)C)cc2)c(C(=O)Nc2ccc(Cl)cn2)c1 [Betrixaban] | 89.2% and 82.7% | 86.6 | 82.8 | 90.1 | 95.6 | 96.2 | 85.8 | 74.6 |
| O=C(O)C=C(CC(=O)O)C(=O)O [cis-Aconitic acid] | 109% and 108% | 101 | 102 | 113 | 102 | 103 | 97.9 | 106 |
| OCc1ccccc1O[C@@H]1O[C@H](CO)[C@@H](O)[C@H](O)[C@H]1O [Salicin (Salicoside, Salicine)] | 101% and 103% | 110 | 103 | 106 | 99.7 | 104 | 105 | 112 |
| O=C(O)CCc1ccc(NCc2cccc(Oc3ccccc3)c2)cc1 | 94.2% and 89.7% | 111 | 82.4 | 93.1 | 94.2 | 95.7 | 91 | 92.7 |
| Cc1cc(C#N)cc(C)c1Oc1nc(Nc2ccc(C#N)cc2)nc(N)c1Br [Etravirine (TMC125)] | 101% and 96.6% | 94.6 | 97 | 108 | 107 | 102 | 99.5 | 117 |
| CC(C)=CCC[C@](C)(O[C@@H]1O[C@H](CO)[C@@H](O)[C@H](O)[C@H]1O)[C@H]1CC[C@]2(C)[C@@H]1[C@H](O)C[C@@H]1[C@@]3(C)CC[C@H](O)C(C)(C)[C@@H]3[C@@H](O[C@@H]3O[C@H](CO)[C@@H](O)[C@H](O)[C@H]3O[C@@H]3OC[C@@H](O)[C@H](O)[C@H]3O)C[C@]12C [Notoginsenoside R1] | 98.4% and 101% | 94.8 | 106 | 104 | 106 | 103 | 94.6 | 96.7 |
| C=CC(=O)N1CCC[C@@H](n2nc(-c3ccc(Oc4ccccc4)cc3)c(C(N)=O)c2N)C1 [Btk inhibitor 2] | 81.6% and 89.2% | 84.8 | 79.8 | 90.2 | 25.4 | 25.4 | 48.2 | 52.1 |
| C/C=C/c1ccc(OC)cc1 [Trans-Anethole] | 107% and 99.3% | 97.3 | 103 | 102 | 103 | 103 | 92 | 116 |
| O=C(Nc1cccnc1)N1CCC(Cc2cccc(Oc3ccc(C(F)(F)F)cn3)c2)CC1 | 42% and 43.6% | 44.4 | 43.6 | 35.1 | 51.2 | 28.9 | 38.3 | 27.1 |
